# Screening results from PubChem BioAssay.
# Shiga inhibitor: Shiga toxin inhibition | Vero cells, Shiga toxin protein synthesis inhibition reporter | inhibition, % at 38.7 µM | 290,000 tested, 9.2% active; in the data active means inhibition mostly above about 28%, no sharp cut-off; inactive means mostly below about 43%; further: 0% is about no effect
# Pf growth 48h: inhibits P. falciparum growth in the first generation, 48 h; P. falciparum luciferase growth in erythrocytes, 48 h; Potency, µM (top dose mostly 28.7 µM), without a hit: at the top dose activity change, negative = inhibition, most hits filed as inhibitors; 310,000 tested, 5.9% active; AID 504832; further: potency means the concentration at half of the fitted maximal effect; on the % scale 0 is the no-effect control and ±100 the full control effect
#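 Compounds are pin-transferred into medium, infected erythrocytes (2% hematocrit, 0.1% parasitemia final) are added, and plates sit one parasite generation at 37 C in 5% CO2. Detection reagent is then added and luminescence measured.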
# Cycloheximide cs: counter-screen for Shiga toxin inhibitors: cycloheximide protein synthesis inhibition | max response, % | 300,000 tested, 12% active | cell reporter, cycloheximide protein synthesis inhibition counterscreen | AID 2314; in the data active means max response mostly above about 13%, no sharp cut-off; inactive means mostly below about 14%; further: read at 38.3 µM for the half of the compounds with a filed dose; 0% is about no effect
# Pf growth 96h: P. falciparum growth inhibition at 96 hours | P. falciparum luciferase reporter growth, 96 h | Potency, µM (titrated, usually from 28.7 µM), without a hit: at the highest dose activity change, negative = inhibition, actives largely listed as inhibitors | AID 504834 | 320,000 tested, 6.9% active; further: potency means the concentration at half of the fitted maximal effect; on the % scale 0 is the no-effect control and ±100 the full control effect
#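 Infected RBCs, 2% Hct / 0.05% parasitemia final; luciferase-reporter P. falciparum; cpd 96 h, 37 C, 5% CO2; luciferase detection reagent; luminescence.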
# An asterisk follows results filed as active; ? = inconclusive; . = no result shown; + = active, no number; ! = not confirmed by another sample; [ ] = another dose, or the depositor's remark. This is a sample that favours compounds with a hit; in the whole collection about 21% have one here. Unless noted, the call rests on the fitted dose curve; in most records, active means well fitted inhibition curve with a large enough effect; inconclusive means small, poorly fitted or top-dose-only effect, or another doubt; inactive means no such curve, though single readings can be large or run the other way.
SMILES,Shiga inhibitor,Pf growth 48h,Cycloheximide cs,Pf growth 96h
Cc1nn(Cc2ccccc2)c(Cl)c1C(=O)NCCc1ccc(Cl)cc1,18,?,14*,?
c1ccc2c(c1)CC1(CCCC1)N=C2N1CCOCC1,22,9%,-1,24%
Cc1cc(C(=O)O)cc(S(=O)(=O)Nc2ccccc2C(=O)NC(C)c2ccccc2)c1C (stereo not drawn),2,7%,-5,5%
COc1ccc(OC)c(NC(=O)COC(=O)c2c3c(nc4ccccc24)CCCC3)c1,-9,8.3µM*,-2,.
CC(C)CC(=O)OC1C(N2CCOCC2)c2c(ccc(/C=C/C(=O)N3CCOCC3)c2O)OC1(C)C (stereo not drawn),-3,?,-2,2.6µM*
CC1(C)OC(C)(C)/C(=C/Nc2ccccc2)C1=O,-5,-10%,-4,-25%
COC(=O)c1ccc(-n2cc(-c3ccc(OC)cc3)[nH]c2=S)cc1,51,?,7,?
Cc1ccc(C)n1-n1cnc2sc3c(c2c1=O)CCC3,-2,-12%,-4,.
O=C(NN=C1CCCC1)c1ccccc1O,58*,17%,18*,?
CCCCc1n[nH]c(=S)n1Cc1ccc(Cl)cc1,13,-7%,5,42%
COC(=O)c1c(NC(=O)Cc2ccccc2)sc2c1CCN(C(C)C)C2,-6,-8%,1,34%
Cc1ccc(C)c2[nH]c(=O)c(CN(Cc3ccc4c(c3)OCO4)Cc3nnnn3Cc3ccco3)cc12,-12,8.3µM*,-2,?
O=C(CSCC(=O)NC1CC1)Nc1ccc2ccccc2c1,0,13µM*,-3,?
Cc1ccc(C(=O)COC(=O)c2ccncc2)cc1[N+](=O)[O-],21,24%,-3,9.3µM*
CN(C)C(=O)Oc1cccc([N+](C)(C)C)c1,-13,?,-3,4.1µM*!
COc1ccccc1-c1nn2c(=O)cc(C)nc2s1,26,48%,7,.
COc1ccc(-n2c(C)cc(C=O)c2C)cc1Cl,-3,?,-1,1%
COCC(=O)Nc1nnc(COc2ccc(Cl)cc2)s1,73*,18%,20*,16%
CNCC(O)CN(c1ccccc1)c1ccccc1 (stereo not drawn),-5,?,-1,57%
Cc1nn(C)c(C)c1NC(=S)Nc1ccc(S(=O)(=O)Nc2ncccn2)cc1,-4,-3%,-1,-19%
COc1ccc(C(=O)COc2ncnc3cc(Cl)ccc23)cc1,17,17%,2,44%
CC(=O)Nc1cccc(C(=O)N(CCc2ccccc2)Cc2ccccc2)c1,23,24%,28*,?
O=C1C(Nc2ccccc2)=CC(=O)c2ncccc21,-12,.,-7,.
Cc1[nH]cnc1C(=O)N/N=C/c1c(Cl)cccc1Cl,46,45%,36*,23%
O=[N+]([O-])c1cccc(N=NN(CCO)c2cccc([N+](=O)[O-])c2)c1,-8,-13%,-2,.
SMILES,Shiga inhibitor,Pf growth 48h,Cycloheximide cs,Pf growth 96h
Cc1ccccc1-n1c(O)c(C=Nc2ccc(N(C)C)cc2)c(=O)[nH]c1=O,-7,2.6µM*,11,1.9µM*
CCCCOC(=O)n1c(SCC(=O)N(CC)CC)nc2ccccc21,-7,-22%,0,2.6µM*
CCCc1cc(C(=O)N2CCCC(Nc3ccc(C)c(C)c3)C2)n(C)n1 (stereo not drawn),-9,18%,-2,47%
CCCCC(C(=O)NC1CCCC1)N(C(=O)c1snc(C(N)=O)c1N)c1ccc(F)cc1 (stereo not drawn),-11,?,-4,5.9µM*
Cc1ccc(Cl)cc1N1CCN(Cc2nc3ccsc3c(=O)[nH]2)CC1,2,.,-7,?
CN(Cc1ccco1)C(=O)c1c[nH]c2ccc(S(=O)(=O)Nc3ccc4c(c3)OCCO4)cc2c1=O,-19,-9%,18*,2%
Nc1ncnc(Sc2ccc(Cl)cc2)c1[N+](=O)[O-],-4,?,-5,25%
Cc1ccc(N(CC(=O)NCC2CCCO2)C(=O)CCC(=O)Nc2ccccn2)cc1 (stereo not drawn),11,-7%,-7,0.59µM*
O=C(NC1(C(F)(F)F)NC(=O)N(Cc2ccccc2)C1=O)c1cccnc1 (stereo not drawn),-23,.,-5,2.9µM*
CC1(C)CC(=O)C(C=Nc2ccc3cn[nH]c3c2)=C(O)C1,74,0%,13,-8%
c1ccc(Cn2c(CN3CCCC3)nc3ccccc32)cc1,-15,?,-5,9.3µM*
COCCNc1nnc(SCC(=O)c2c[nH]c3ccccc23)s1,16,8.3µM*,6,?
COc1ccc(CCNC(=S)NC(=O)c2ccccc2)cc1C,17,-9%,8.4*,-77%
Cc1ccnc(NC(=O)c2oc3ccccc3c2C)c1,.,37%,.,4%
CCC1(C)Nc2ccccc2C(=O)N1O (stereo not drawn),-17,?,-3,52%
COC(=O)c1c(C)[nH]c(O)c1C=Nc1ccc(C(C)C)cc1,39*,-23%,22*,38%
Cc1nn(-c2ccc(Cl)cc2)c(=O)c2ccccc12,98*,74%,48*,123%
CC(C(=O)Nc1cc(Cl)cc(Cl)c1)N1CCCC1 (stereo not drawn),-5,-15%[0.00184 µM],-3,?
CC1Cc2ccccc2N1C(=O)Cc1cccs1 (stereo not drawn),-2,0%,-2,13%
Cc1ccc(NC(=O)CN(c2ccc(Cl)cc2)S(=O)(=O)c2cc([N+](=O)[O-])ccc2Cl)cc1,-3,?,-7,?
Cc1ccc(-c2cc(Cc3ccncc3)c(=O)[nH]n2)cc1,7,7%,11*,25%
COc1ccc(C2C3C=CCCC3(C)C(=O)N2Cc2ccccc2)cc1Cl (stereo not drawn),-4,.,0,.
CC(C)=C1SC(N2CCCCC2)=NC1=O,-4,.,11,?
COc1ccc(/C=N\NC(=O)c2ccc(-c3ccccc3)cc2)c(OC)c1OC,-5,9%,1,0.83µM*
Cn1c(-c2ccc(Cl)cc2)cnc1NCc1cc2c(cc1[N+](=O)[O-])OCO2,-10,?,-3,57%
c1ccc2cc(OCc3nc4ccccc4[nH]3)ccc2c1,108*,308%,49*,-19%
C/C(=N\N1CCN(c2ccccc2)CC1)c1ccco1,+,20%,28*,-3%
NC(CS)C(=O)O (stereo not drawn),.,4.3µM*,.,-8%
